Reference: PubChem BioAssay (Tox21)
Records with an inconclusive call do not appear. Calls of active or inactive are those of the source. Unless noted, calls come from the whole dose curve.

Columns and labels:
[1] = qHTS assay to identify small molecule agonists of the sonic hedgehog signaling (Shh) pathway (AID 1259368);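 note: NIH/3T3-derived 3T3Gli1-Luc cells carrying a stable Gli1-driven firefly luciferase reporter; series mostly up to about 92 µM; nearly all actives have a fitted effect of over 15% in size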
Method in brief: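 Quantitative high-throughput format using a Gli1-driven firefly luciferase reporter line derived from NIH/3T3 cells. After a 24 hr compound treatment at 37 C and 5% CO2, luminescence reported Gli1 response element activity.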

[2] = qHTS assay to identify small molecule antagonists of the sonic hedgehog signaling (Shh) pathway (AID 1259369); note: nearly all actives have a fitted effect of over 45% in size
Method in brief: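 Stable Gli1-Luc reporter NIH/3T3 clone; quantitative HTS in stimulated mode with conditioned medium. Luminescence measured after 24hr compound treatment at 37 C.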

[3] = biological target: Estrogen receptor beta (Homo sapiens) (UniProt Q92731); assay: qHTS assay to identify small molecule agonists of the estrogen receptor beta (ER-beta) signaling pathway (AID 1259377; active = well fitted activation curve with a large enough effect in the signal ratio in the repeat runs, not every such curve was filed as active; the % refers to the signal ratio)
Method in brief: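 HEK293T ER-beta-UAS-bla; 2% charcoal-stripped FBS; cells pre-incubated 6 hr, compound 16 hr, 37C/5% CO2; LiveBLAzer B/G FRET substrate 2 h RT; fluorescence intensity read.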

[4] = biological target: Estrogen receptor beta (Homo sapiens) (UniProt Q92731); assay: qHTS assay to identify small molecule antagonists of the estrogen receptor beta (ER-beta) signaling pathway (AID 1259378; active = well fitted inhibition curve with a large enough effect in the signal ratio in the repeat runs, not every such curve was filed as active; the % refers to the signal ratio)
Method in brief: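 ER-beta-UAS-bla HEK293T (GripTite) cells in 2% charcoal-stripped FBS medium were preincubated 6 hr at 37C, dosed with compound, then stimulated with 1 nM E2 (final) for 16 hr; beta-lactamase reporter read by B/G FRET fluorescence after 2 hr substrate loading.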

[5] = qHTS assay to identify small molecule agonists of the androgen receptor (AR) signaling pathway in the presence of an antagonist - cell viability counter screen (AID 1259379; active = well fitted curve in the direction sought with a large enough effect in the repeat runs; an effect the other way counts as inactive or inconclusive;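 note: MDA-kb2 human breast cancer cells carrying an MMTV luciferase reporter; series mostly up to about 92 µM; nearly all actives have a fitted effect of over 25% in size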)
Method in brief: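 Nilutamide-containing (3.0uM final) MDA-kb2 cultures, 3,000 cells/well, were treated with compounds across 15 concentrations. After 16 hr at 37C with no CO2, cell viability was determined by CellTiter-Fluor fluorescence in the luciferase assay wells.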

[6] = qHTS assay to identify small molecule agonists of the estrogen receptor beta (ER-beta) signaling pathway - cell viability counter screen (AID 1259380; active = well fitted curve in the direction sought with a large enough effect in the repeat runs; an effect the other way counts as inactive or inconclusive; note: nearly all actives have a fitted effect of over 30% in size)
Method in brief: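 Steps: plate ER-beta-UAS-bla HEK293T cells, rest 6 hr; add compounds in DMSO; incubate 16 hr at 37C, 5% CO2; add FRET substrate 2 hr; add CellTiter-Glo, wait 30 min at room temperature; read luminescence.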

[7] = qHTS assay to identify small molecule antagonists of the estrogen receptor beta (ER-beta) signaling pathway - cell viability counter screen (AID 1259382; active = well fitted curve in the direction sought with a large enough effect in the repeat runs; an effect the other way counts as inactive or inconclusive; note: series mostly up to about 92 µM; nearly all actives have a fitted effect of over 55% in size)
Method in brief: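 Viability is scored by CellTiter-Glo luminescence (30 min, room temperature) in ER-beta-UAS-bla HEK293T wells already read for reporter fluorescence. Compound exposure lasts 16 hr at 37C alongside 1nM 17-beta-estradiol in charcoal-stripped serum medium.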

[8] = qHTS assay to identify small molecule agonists or antagonists of the thyroid stimulating hormone receptor (TSHR) signaling pathway - wild type cell line counter screen (AID 1259384)
Method in brief: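 Wild-type HEK293 cells were plated 18 h at 37 C/5% CO2, pin-dosed with compound plus Ro20-1724 medium, held 30 min at room temperature, then given cAMP-d2 and anti-cAMP-cryptate; fluorescence was read after 1 h. Fifteen concentrations, triplicate.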

[9] = biological target: Estrogen receptor (Homo sapiens) (UniProt P03372); assay: qHTS assay to identify small molecule agonists of the estrogen receptor alpha (ER-alpha) signaling pathway in the presence of an antagonist (AID 1259383); note: top concentration of the series differs between compounds; nearly all actives have a fitted effect of over 15% in size
Method in brief: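 Readout was ERE-driven luciferase luminescence in VM7Luc4E2 cells, which express full-length ER-alpha endogenously. Compounds were tested at 15 concentrations for 22hr alongside 10.0nM ICI-182,780 (final concentration).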

[10] = biological target: Androgen receptor (Homo sapiens) (UniProt P10275); assay: qHTS assay to identify small molecule agonists of the androgen receptor (AR) signaling pathway in the presence of an antagonist (AID 1259381); note: nearly all actives have a fitted effect of over 15% in size
Method in brief: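 Reporter-gene luminescence from MDA-kb2 cells exposed 16hr at 37C (0% CO2) to 15-point compound titrations with 3.0uM final nilutamide as AR antagonist.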
% is set by controls: 0 for no effect and ±100 for the full control effect.

Chain of Estrogen receptor (Homo sapiens) (P03372 whole entry, looked up): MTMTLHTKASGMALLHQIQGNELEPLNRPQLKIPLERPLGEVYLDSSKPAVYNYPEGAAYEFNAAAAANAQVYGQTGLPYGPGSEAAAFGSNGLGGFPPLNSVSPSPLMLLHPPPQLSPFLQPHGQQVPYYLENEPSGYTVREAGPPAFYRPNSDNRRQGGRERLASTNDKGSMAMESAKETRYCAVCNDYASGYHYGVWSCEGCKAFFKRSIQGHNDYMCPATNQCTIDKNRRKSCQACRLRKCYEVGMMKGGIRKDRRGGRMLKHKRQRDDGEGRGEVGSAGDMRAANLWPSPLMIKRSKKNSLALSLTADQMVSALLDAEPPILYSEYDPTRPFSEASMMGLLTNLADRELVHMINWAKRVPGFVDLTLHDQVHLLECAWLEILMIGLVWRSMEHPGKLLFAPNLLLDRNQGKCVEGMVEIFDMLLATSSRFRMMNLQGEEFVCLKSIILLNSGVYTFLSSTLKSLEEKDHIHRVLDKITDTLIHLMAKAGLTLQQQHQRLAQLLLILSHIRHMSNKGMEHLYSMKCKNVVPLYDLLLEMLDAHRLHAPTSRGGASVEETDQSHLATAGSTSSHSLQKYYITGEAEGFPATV
Chain of Estrogen receptor beta (Homo sapiens) (Q92731 whole entry, looked up): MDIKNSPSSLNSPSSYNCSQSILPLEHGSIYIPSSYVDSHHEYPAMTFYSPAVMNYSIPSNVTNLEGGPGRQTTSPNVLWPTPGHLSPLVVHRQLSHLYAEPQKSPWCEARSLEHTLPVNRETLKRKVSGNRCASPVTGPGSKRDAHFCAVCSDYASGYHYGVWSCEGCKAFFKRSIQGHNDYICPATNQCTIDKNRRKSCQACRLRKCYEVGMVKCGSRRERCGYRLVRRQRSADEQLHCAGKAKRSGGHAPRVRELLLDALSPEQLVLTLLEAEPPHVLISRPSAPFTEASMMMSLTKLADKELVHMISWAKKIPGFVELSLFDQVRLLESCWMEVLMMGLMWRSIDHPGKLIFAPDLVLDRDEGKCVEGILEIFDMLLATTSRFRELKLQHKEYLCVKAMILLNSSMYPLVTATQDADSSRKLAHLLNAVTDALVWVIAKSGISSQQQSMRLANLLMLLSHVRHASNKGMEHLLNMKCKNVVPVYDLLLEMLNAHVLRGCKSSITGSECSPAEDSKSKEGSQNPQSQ
Chain of Androgen receptor (Homo sapiens) (P10275 whole entry, looked up): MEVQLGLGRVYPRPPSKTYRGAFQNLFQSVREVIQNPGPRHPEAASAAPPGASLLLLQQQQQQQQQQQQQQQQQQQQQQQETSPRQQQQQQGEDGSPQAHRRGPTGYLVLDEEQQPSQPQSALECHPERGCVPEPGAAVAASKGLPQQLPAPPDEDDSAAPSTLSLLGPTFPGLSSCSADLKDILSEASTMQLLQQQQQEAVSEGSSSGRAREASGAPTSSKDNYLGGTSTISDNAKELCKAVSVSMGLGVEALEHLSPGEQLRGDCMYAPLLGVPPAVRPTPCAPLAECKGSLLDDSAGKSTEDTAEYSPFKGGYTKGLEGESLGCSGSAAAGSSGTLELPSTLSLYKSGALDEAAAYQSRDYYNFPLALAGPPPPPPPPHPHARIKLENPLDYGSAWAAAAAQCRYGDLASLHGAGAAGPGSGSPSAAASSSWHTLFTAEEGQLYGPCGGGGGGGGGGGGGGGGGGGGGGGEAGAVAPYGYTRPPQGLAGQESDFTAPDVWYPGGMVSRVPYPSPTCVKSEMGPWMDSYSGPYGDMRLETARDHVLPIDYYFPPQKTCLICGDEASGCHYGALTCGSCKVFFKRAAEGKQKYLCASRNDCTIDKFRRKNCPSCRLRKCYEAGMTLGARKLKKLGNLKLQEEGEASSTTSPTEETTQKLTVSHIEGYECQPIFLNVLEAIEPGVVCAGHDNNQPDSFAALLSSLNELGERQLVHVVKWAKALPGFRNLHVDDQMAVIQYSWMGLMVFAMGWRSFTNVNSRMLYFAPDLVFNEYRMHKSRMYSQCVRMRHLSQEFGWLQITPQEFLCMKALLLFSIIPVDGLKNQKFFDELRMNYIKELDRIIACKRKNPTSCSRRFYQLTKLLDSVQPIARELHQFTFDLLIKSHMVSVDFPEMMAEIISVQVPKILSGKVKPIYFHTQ

CSc1ccc(C=O)cc1
inactive: Potency [1] | Potency [2] | outcome [3] | Potency [4] | Potency [5] | Potency [6] | Potency [7] | outcome [8]

N#CCN(CC#N)CCN(CC#N)CC#N
inactive: Potency [1] | Potency [2] | outcome [3] | Potency [4] | Potency [5] | Potency [7] | outcome [8]

NS(=O)(=O)c1cc(C2(O)NC(=O)c3ccccc32)ccc1Cl (configuration not stated)
inactive: Potency [1] | Potency [2] | outcome [3] | Potency [4] | Potency [5] | Potency [7] | outcome [8]

O=C(O)C(O)[C@H](O)[C@@H](O)[C@H](O)[C@H](O)CO (some centres not stated)
inactive: Potency [1] | Potency [2] | outcome [3] | Potency [4] | Potency [5] | Potency [9] | outcome [8]

CN(C)N=Nc1ccccc1
inactive: Potency [1] | Potency [2] | outcome [3] | Potency [4] | Potency [5] | Potency [7] | outcome [8]

CC12CCC(CC1=O)C2(C)C (configuration not stated)
inactive: Potency [1] | Potency [2] | outcome [3] | Potency [4] | Potency [5] | Potency [6] | Potency [7] | outcome [8]

CN(C)C(=O)Nc1ccccc1
inactive: Potency [1] | Potency [2] | outcome [3] | Potency [4] | Potency [5] | Potency [6] | outcome [8]

CCCCN(CCO)CCO
inactive: Potency [1] | Potency [2] | outcome [3] | Potency [4] | Potency [6] | Potency [7]

CC(C)(C)OC(=O)N1C[C@@H](F)C[C@H]1C(=O)O
inactive: Potency [1] | Potency [2] | outcome [3] | Potency [4] | Potency [5] | Potency [6] | Potency [9] | outcome [8]

C=C(C)C(=O)OCCCCCCCCCCCCCCCCCC
inactive: activity change [1] -0.0741% [at 18.9 µM, hits give high values] | activity change, negative = inhibition [2] 6.62% [at 19 µM] | activation [3] 0.356% [at 19 µM] | activity, negative = inhibition [4] -0.254% [at 19 µM] | activity change, negative = cytotoxicity [5] 0.335% [at 19 µM] | activity change, negative = cytotoxicity [7] 13.7% [at 19 µM] | activation [9] 0.0113% [at 19 µM] | cAMP activity change [8] -1.57% [at 18.9 µM]

NC(N)=NS(=O)(=O)c1ccc(N)cc1
inactive: Potency [1] | Potency [2] | outcome [3] | Potency [4] | Potency [6] | Potency [10] | Potency [7] | Potency [9] | outcome [8]

CCCC=O
inactive: Potency [1] | Potency [2] | outcome [3] | Potency [4] | Potency [5] | Potency [7] | outcome [8]

CCN1CCCC(OC(=O)C(c2ccccc2)c2ccccc2)C1 (configuration not stated)
inactive: Potency [1] | Potency [2] | outcome [3] | Potency [4] | Potency [5] | outcome [8]

NC(=O)Nc1nc2ccccc2[nH]1
inactive: Potency [1] | Potency [2] | outcome [3] | Potency [4] | Potency [6] | Potency [7] | Potency [9]
